Measurements reported in PubChem BioAssay (NCI).
This is part of a sample that, as a whole, favours compounds with a hit. Of some 83,000 tested, about 20% had one in any assay.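 Single-dose data. Exposure time 48 hours. Values below 10 considered active.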 Values without a mark were called inactive. Activity calls are given as the source filed them.

System: HL-60(TB) leukemia
Test: NCI-60 one-dose screen, 48 h (100 = growth as untreated, 0 = no growth, -100 = all killed)
Conditions: 10 µM unless noted

Compound | growth
O=C(N(c1ccccc1)c1ccccc1)n1cc(I)c2nc(Cl)nc(Cl)c21 | 22.9%
COc1cccc(C2C(C#N)=C(N)Oc3cc(OC)ccc32)c1 (stereo not drawn) | -32.2% (active)
Nc1ccc2c(c1)c(N)nn2C(=O)Nc1ccc(Cc2ccccc2)cc1 | 16.4%
CC(C)(CNC1CCCCC1)OC(=O)c1ccccc1 | 95.3%
COc1ccc(C(=O)Nc2ccc3nc(N4CCCCC4)cc(C)c3c2)cc1OC | 60.3%
FC1(F)CCN(Cc2c[nH]c3cc(Cl)ccc23)C[C@H]1CCc1ccccc1 | 62.1%
COc1cc(-c2nc3ccc(C)cc3[nH]2)ccc1OCc1nnc(-c2ccc(CC(C)C)cc2)o1 | 110%
COc1ccccc1S(=O)(=O)Nc1ccc2c3c(cc(-c4cnn(C)c4)nc13)C(=O)N2C | -30.1% (active)
O=C(c1c[nH]c2ccccc12)C(Sc1nc2ccccc2c(=O)[nH]1)c1ccccc1 (stereo not drawn) | 93.1%
Brc1ccc(-c2nc3ccccc3s2)cc1 | 99.6%
CCN(CC)CC(O)CNc1ccnc2cc(Cl)c(Cl)cc12 (stereo not drawn) | 92.2%
Nc1nccc2c1ccn2-c1cccc(NC(=O)c2ccc(N3CCOCC3)c(C(F)(F)F)c2)c1 | -3.75% (active)
COc1cc2c(cc1OCCCN1Cc3ccc(OCCCCC(=O)N4CCC(CCN5CCCC5)CC4)cc3C1)N=C(N)C21CCCC1 | 84.9%
CC/C=C/C/C=C/C/C=C/C/C=C/C/C=C/C/C=C/CCC(=O)Nc1ccn([C@@H]2O[C@H](CO)[C@@H](O)C2(F)F)c(=O)n1 | -16.1% (active)
NC(=O)c1c(NC(=O)COC(=O)Cc2ccccc2F)sc2c1CCC2 | 135%
COc1cc(/C=N/NC(=O)c2ccc(C)nc2)cc(OC)c1OC | 56%
CN1CCN(Cc2ccc(NC(=O)c3cncc(C#Cc4cnc(N)c5ccc(F)cc45)c3)cc2C(F)(F)F)CC1 | -27% (active)
CN1C(=O)c2cc(Cl)nc3c(NC(=O)c4cccc(Cl)c4)c(Cl)c(NC(=O)c4cccc(Cl)c4)c1c23 | -30.7% (active)
COc1cccc(-c2nnc(N)o2)c1 | 74.9%
O=C(Nc1cccc(-n2cc(-c3ccncc3)c(-c3cc(O)cc(Cl)c3)n2)c1)Nc1ccc(Cl)c(C(F)(F)F)c1 | -26.9% (active)
O=C(O)c1cc(N=Nc2ccc(-c3ccc(N=Nc4c(S(=O)(=O)O)cc5ccc(Nc6ccccc6)cc5c4O)cc3)cc2)ccc1O | 98.9%
COC(=O)[C@@H]1[C@H](O)[C@H](C)[C@H](O)[C@@](C)(O)/C=C\C=C(C)C(=O)Nc2c(C)c(OC(C)=O)c3c(c2O)C(=O)C(C)=C2OCOC(=C23)C(C)=C[C@@](C)(O)[C@H](O)[C@@H](C)[C@H]1OC(C)=O | 71.2%
Cc1nc2ccccc2n1CC1NC(=O)NC1=O (stereo not drawn) | 95.1%
ClC1=C(Cl)C(Cl)=C(Cl)C1=C/C=C/c1ccccc1 | -45.5% (active)
OC1CSSC1Cn1cnc2c(Nc3ccc(F)c(Cl)c3)ncnc21 (stereo not drawn) | 45.8%
CCNCCNc1cc(-c2ccc(C(F)(F)F)cc2)c(C#N)c2nc3cc(Cl)c(Cl)cc3n12 | -56.9% (active)
CCO/C=N/NC(=O)c1ccncc1 | 102%
O=C1Nc2ccccc2/C1=N/N=C/c1ccc(OC2OC(CO)C(O)C(O)C2O)cc1 (stereo not drawn) | 101%
